Assay results taken from PubChem BioAssay (NCATS).
Records with an inconclusive call do not appear. The source made the active and inactive calls. Unless noted, the call rests on the fitted dose curve; in most records, active means well fitted curve in the direction sought with a large enough effect; inconclusive means small, poorly fitted or top-dose-only effect, or another doubt; inactive means no such curve, though single readings can be large; an effect the other way counts as inactive or inconclusive.

How the values were obtained:
[1] = Cell Viability - Hek293 (AID 427;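 active means compounds whose dose-response curve shows a full or clear partial loss of cell viability, called from curve shape rather than a numeric limit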;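 further: potency means the concentration at half of the fitted maximal effect; cells exposed to compound for 40 hours at 37 °C before reading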); conditions: qHTS
In short: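 HEK293 cells in complete medium were exposed to compound for 40 hr at 37 °C, then cellular ATP was read by CellTiter-Glo luminescence. Data were normalized to DMSO (basal) and 100 uM tamoxifen (100% inhibition), and AC50 came from Hill fits.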

[2] = Cell Viability - HepG2 (AID 433; calls by dose curve;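 further: potency means the concentration at half of the fitted maximal effect; potency for ATP loss meaning cytotoxicity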); conditions: qHTS
In short: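 Cytotoxicity is scored as loss of intracellular ATP in HepG2 cells exposed to compounds for 40 h. Concentration-response curves, normalized to DMSO and 100 uM tamoxifen, give AC50 values.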

[3] = Cell Viability - MRC5 (AID 434; calls by dose curve;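 further: potency means the concentration at half of the fitted maximal effect; potency reflects cytotoxicity seen as loss of intracellular ATP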); conditions: MRC5 lung fibroblast viability, qHTS
In short: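 ATP luminescence read-out (CellTiter-Glo, 20 min RT) after 40 hr, 37 °C compound exposure of 1500 MRC5 cells/well. Data normalized to DMSO (basal) and 100 uM tamoxifen (100% inhibition); AC50 from standard Hill equation.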

[4] = Cell Viability - SK-N-SH (AID 435; calls by dose curve;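 further: potency means the concentration at half of the fitted maximal effect; compound exposure lasted 40 h at 37 °C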); conditions: SK-N-SH neuroblastoma cell viability qHTS
In short: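 Cells seeded at 1500 per well and incubated 5 hr at 37 °C. Compound added, then 40 hr at 37 °C. CellTiter-Glo added, 20 min at room temperature, luminescence read.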

[5] = molecular target: Mitogen-activated protein kinase 10 (Mus musculus) (UniProt Q61831); assay: JNK3 AlphaScreen Assay (AID 530; active means well fitted curve in either direction with a large enough effect, not every such curve was filed as active;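 further: kinase came from lysate of stimulated human HepG2 cells; signal reports phosphorylation of biotinylated GST-cJun 1-79 at Ser73 with 10 µM ATP; on the % scale 0 is the no-effect control and ±100 the full control effect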); conditions: JNK3 lysate, c-Jun phosphorylation; series mostly up to 57.1 µM
In short: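 HepG2 lysate (IL-1b/TNFa pre-activated) + biotin-GST-cJun 1-79 + anti-pSer73 cJun; cpd titration, 15 min RT; ATP 10 uM start; Tris pH 7.6, MgCl2, DTT, vanadate; beads in EDTA buffer; AlphaScreen.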

[6] = Cell Viability - N2a (AID 540); conditions: N2a mouse neuroblastoma cell viability; activity change, negative = cytotoxicity: at 92.2 µM (top of the series);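 further: plate controls were DMSO alone for no effect and tamoxifen control for full effect; nearly all actives have a fitted effect of over 45% in size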
In short: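 In this qHTS cytotoxicity screen, ATP-dependent luciferase luminescence reports viable N2a cells after a 40 hr compound exposure in complete culture medium. Potencies are AC50 values from standard Hill equation fits.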

[7] = Cell Viability - NIH 3T3 (AID 541); conditions: NIH 3T3 cell viability, qHTS; activity change, negative = cytotoxicity: at 92.2 µM (top of the series);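 further: plate controls were DMSO alone for no effect and tamoxifen positive control for full effect; nearly all actives have a fitted effect of over 25% in size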
In short: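 In this cytotoxicity screen, acute toxicity is scored as an ATP drop measured by CellTiter-Glo in NIH 3T3 fibroblasts following a 40 hr, 37 °C incubation with compound.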

[8] = Cell Viability - HUV-EC-C (AID 542); conditions: HUV-EC-C endothelial cell viability, qHTS; series mostly up to 92.2 µM; further: on the % scale 0 is the no-effect control and ±100 the full control effect; nearly all actives have a fitted effect of over 35% in size
In short: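 Concentration-dependent ATP loss in HUV-EC-C cells is the measure. Exposure lasts 40 hr at 37 °C; luminescence follows CellTiter-Glo addition, and Hill fits give AC50.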

[9] = Cell Viability - H-4-II-E (AID 543); conditions: H-4-II-E rat hepatoma viability; series mostly up to 92.2 µM; further: on the % scale 0 is the no-effect control and ±100 the full control effect; nearly all actives have a fitted effect of over 35% in size
In short: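 AC50 from Hill-modelled qHTS concentration-response curves. H-4-II-E rat hepatoma cells in complete medium, 40 hr exposure at 37 °C, viability by CellTiter-Glo ATP luminescence.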

[10] = Cell Viability - SH-SY5Y (AID 544); conditions: SH-SY5Y neuroblastoma cell viability; viability change, negative = cytotoxic: at 92.2 µM (top of the series); further: nearly all actives have a fitted effect of over 55% in size
In short: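 Quantitative HTS in SH-SY5Y neuroblastoma cells, 40 hr treatment at 37 °C, ATP content by luciferase luminescence; AC50 from Hill fits.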

[11] = Cell Viability - Renal Proximal Tubule (AID 545); conditions: renal proximal tubule cells viability; series mostly up to 91.7 µM; further: nearly all actives have a fitted effect of over 40% in size
In short: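 Cytotoxicity is scored as a concentration-dependent drop in cellular ATP in primary rat renal proximal tubule cells exposed for 40 hr. AC50 derives from Hill modelling.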

[12] = Cellular Toxicity (caspase-3) HepG2 (AID 654); conditions: HepG2 caspase-3 activation, luminescence, 0% = DMSO only, 100% = tamoxifen; series mostly up to 92.2 µM;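 further: cells exposed to compound for 16 hours before reading; 0% = DMSO alone and 100% = caspase signal from 100 µM tamoxifen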
In short: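 Concentration-response AC50 values reflect caspase-3/7 induction in HepG2 cells after 16 hours of compound exposure, quantified by luminescence from liberated aminoluciferin and referenced to 100 uM tamoxifen as full stimulation.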

[13] = Cellular Toxicity (caspase-3) HUV-EC-C (AID 656); conditions: HUV-EC-C cells, caspase-3 activation (apoptosis), vehicle = 0, 100 µM tamoxifen = 100%; series mostly up to 92.2 µM
In short: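 Read-out: luminescence proportional to caspase 3/7 activity, measured 20 min after adding Caspase-Glo 3/7 reagent. Cells (HUV-EC-C) had received compound for 16 hr at 37°C. Increases relative to DMSO and 100 uM tamoxifen gave concentration-response AC50 values.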

[14] = Cellular Toxicity (caspase-3) SHSY5Y (AID 657); conditions: SH-SY5Y caspase-3 activation, DMSO zero, 10 µM staurosporine = 100%; series mostly up to 91.7 µM
In short: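 Cells plated and incubated 5 h at 37 °C, dosed over a concentration range, incubated 16 h, then given Caspase-Glo 3/7 reagent for 1 h at room temperature before luminescence reading. Staurosporine (10 uM) defined full stimulation.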

[15] = Cellular Toxicity (caspase-3) BJ (AID 658); conditions: BJ fibroblasts, luminescence, normalized: DMSO 0%, staurosporine 100%; series mostly up to 91.7 µM
In short: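 qHTS, BJ fibroblasts, 1000 cells/well; 5 hr preincubation, 16 hr compound, 37 °C; Caspase-Glo 3/7 reagent, 1 hr RT; luminescence. DMSO = 0%, 10 uM staurosporine = 100%. Hill-equation AC50.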

[16] = Cellular Toxicity (caspase-3) Mesangial (AID 660); conditions: mesangial cells, normalized: DMSO 0%, 100 µM tamoxifen 100%; series mostly up to 91.7 µM;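 further: cells exposed to compound for 16 h before the caspase read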
In short: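 AC50 values come from Hill-equation fits of caspase 3/7 activation, measured as Caspase-Glo luminescence in human glomerular mesangial cells exposed to compound for 16 h at 37 °C; 100% set by 100 uM tamoxifen.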

[17] = Cellular Toxicity (caspase-3) SK-N-SH (AID 661); conditions: SK-N-SH caspase-3 activation, qHTS; series mostly up to 91.7 µM
In short: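 Apoptosis readout in SK-N-SH neuroblastoma: Caspase-Glo 3/7 luminescence following 16 hr treatment in complete culture medium. Normalization used DMSO and 10 uM staurosporine controls.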

[18] = Cellular Toxicity (caspase-3) H-4-II-E (AID 663); conditions: H-4-II-E rat hepatoma; Potency: caspase-3 activation; series mostly up to 92.2 µM;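 further: cells exposed to compound for 16 hr before readout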
In short: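 H-4-II-E rat hepatoma, 1500 cells/well, 5 hr settle at 37 °C; compound 16 hr, 37 °C, complete medium; Caspase-Glo 3/7, 20 min RT; luminescence. DMSO = 0%, 100 uM tamoxifen = 100%; Hill-equation AC50.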

[19] = Cellular Toxicity (caspase-3) Hek293 (AID 664); conditions: HEK293 caspase-3 activation, DMSO = 0%, 100 µM tamoxifen = 100%; at 92.2 µM (top of the series);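 further: cells exposed to compound for 16 h at 37 °C before readout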
In short: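 Apoptosis readout: Caspase-Glo 3/7 signal in human HEK293 cells following 16-hour compound incubation. Responses scaled between DMSO baseline and 100 uM tamoxifen.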

[20] = Cellular Toxicity (caspase-3) N2a (AID 665); conditions: N2a cells, luminescence, normalized: DMSO 0%, 10 µM staurosporine 100%; series mostly up to 92.2 µM;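 further: compound exposure lasted 16 h at 37 °C before readout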
In short: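 Concentration-response qHTS: compound-induced caspase-3/7 luminescence in N2a cells (16 h, 37 °C), relative to DMSO and 10 uM staurosporine controls; AC50 obtained using the standard Hill equation.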

COC(C)(C)C
inactive: Potency [1] > 92 µM | Potency [2] > 92 µM | Potency [3] > 92 µM | Potency [4] > 92 µM | Potency [5] | Potency [6] | Potency [7] | Potency [8] | Potency [9] | Potency [10] | outcome [11] | outcome [12] | outcome [13] | outcome [14] | outcome [15] | outcome [16] | Potency [17] | Potency [18] | caspase-3 activation [19] 0.0289% | outcome [20]
